Source: the supplement of paper PMC7366291
Structures can show the parent of a compound that is named as a salt. ± gives the standard deviation or the standard deviation of the averaged measurements.

What was measured:
Conditions in all cases: 25 µM; exposure: 24-48 hpf
[1] = system: Danio rerio Tg(wt1b:EGFP) embryo, pronephros; test: glomerular separation, fold change vs DMSO control; higher = glomeruli further apart (abnormal)
In short: (§1)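 Dechorionated Tg(wt1b:EGFP) zebrafish embryos were treated with 25 μM compound in 0.5% DMSO, in HEPES-buffered E3 with 0.003% PTU, from 24 to 48 hpf at 28.5°C. On maximum projections of dorsal pronephros images, 16 hand-placed reference points in Fiji gave distances and angles, and values more than 2 SD from the feature mean were left out. Results are fold changes over the mean of same-day DMSO-treated embryos.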

[2] = system: Danio rerio Tg(wt1b:EGFP) embryo, pronephros; test: glomerular width (mean of left and right), fold change vs DMSO control; higher = wider glomerulus
In short: as §1

[3] = system: Danio rerio Tg(wt1b:EGFP) embryo, pronephros; test: fraction of imaged embryos annotated as normal kidney; higher = less nephrotoxic; extreme values may be limits of the assay
In short: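 The read-out is the proportion of embryos in each treatment manually annotated as normal-kidney. Exposure ran from 24 to 48 hpf at 28.5°C in 12-well plates, using dechorionated Tg(wt1b:EGFP) zebrafish embryos in 5 mM HEPES-buffered E3 with 0.003% PTU, 0.5% DMSO and 25 μM compound. For imaging, larvae were anaesthetised with tricaine, positioned dorsally in agarose-filled 96-well plates and captured by widefield fluorescence (470 nm, 10 z-slices), with scoring done on maximum projections.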

[4] = system: Danio rerio Tg(wt1b:EGFP) embryo, pronephros; test: pronephric angle neck segment to proximal convoluted tubule (mean of left and right), fold change vs DMSO control; higher = larger pronephric angle
In short: as §1

Compound	glomerular separation [1]	glomerular width [2]	fraction of imaged embryos annotated as normal kidney [3]	pronephric angle neck segment [4]
CC(C)CC(N(C)C)C1(c2ccc(Cl)cc2)CCC1 (stereo not given) [Sibutramine hydrochloride]	0.986 ± 0.37	0.995 ± 0.021	0.417	1.08 ± 0.054
CC(C)(N)Cc1ccccc1 [Phentermine hydrochloride]	0.886 ± 0.21	0.981 ± 0.035	0.917	0.979 ± 0.031
COc1ccc(Cc2nccc3cc(OC)c(OC)cc23)cc1OC [Papaverine hydrochloride]	0.972 ± 0.22	1.04 ± 0.065	0.833	0.968 ± 0.018
C[C@@H]1CC[C@H]2[C@@H](C)C(=O)O[C@@H]3O[C@@]4(C)CC[C@@H]1[C@]32OO4 [Artemisinin]	0.996 ± 0.38	0.9517 ± 0.0011	1	1.05 ± 0.054
C=CCC1(CC(C)C)C(=O)NC(=O)NC1=O [Butalbital]	0.97 ± 0.31	1.1 ± 0.086	0.75	1.01 ± 0.11
c1ccc2c(c1)OCC(C1=NCCN1)O2 (stereo not given) [Idazoxan hydrochloride]	0.851 ± 0.4	0.99138 ± 0.00087	0.833	1.02 ± 0.021
O=C(NCNC(=O)NC1C(=O)NC(=O)N1CO)NC1C(=O)NC(=O)N1CO (stereo not given) [Imidurea]	0.876 ± 0.2	1.008 ± 0.01	0.833	1.058 ± 0.0052
CC[N+]1(C)CCCC(OC(=O)C(O)(c2ccccc2)c2ccccc2)C1 (stereo not given) [Pipenzolate bromide]	0.89 ± 0.28	1.051 ± 0.0016	0.909	0.981 ± 0.037
CN1[C@@H]2C[C@@H](OC(=O)[C@H](CO)c3ccccc3)C[C@H]1[C@@H]1O[C@@H]12 [Scopolamine hydrochloride]	0.986 ± 0.42	1.09 ± 0.054	0.833	0.984 ± 0.036
C[N+]1(C)CCOC(O)(c2ccc(-c3ccc(C4(O)C[N+](C)(C)CCO4)cc3)cc2)C1 (stereo not given) [Hemicholinium bromide]	0.878 ± 0.14	0.95 ± 0.00098	0.917	1 ± 0.1
